Laboratory results taken from PubChem BioAssay AID1159580 (chemical genetic matrix, 2015).
Several values for one entry are separate records, joined by “and”; a condition that tells them apart may be missing. Equal values may be shown once. The campaign covered roughly 5,500 compounds. About 2,000 (36%) were called active. Not shown: some 18% with an inconclusive outcome. No stated cut-off is given here; in the data, active means normalized growth mostly below about 0.91 (no sharp cut-off); inconclusive means no clear call, values can overlap the other calls; inactive means mostly above about 0.92. The list shows a part of the results.

Experiment: chemical genetic growth profiling, strain panel (AID 1159580);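 further: tested at 20 µM; growth read once vehicle control cultures reached saturation at 30 °C; 1 = growth at the plate median or of vehicle wells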
Conditions: growth OD

Measured: normalized growth

CN(C)CCN(Cc1cccs1)c1ccccn1
inactive: S. cerevisiae deletion strains, locus YJR075W, strain HOC1, stronger effect = lower value 0.98 and 1.01 | S. cerevisiae deletion strains, locus YKL009W, strain mrt4, stronger effect = lower value 1.02 | S. cerevisiae deletion strains, locus YKL068W, stronger effect = lower value 1.01 | S. cerevisiae deletion strains, locus YKL085W, strain MDH1 (second series), stronger effect = lower value 0.997 | S. cerevisiae deletion strains, locus YKL085W, strain MDH1, stronger effect = lower value 0.997 | S. cerevisiae deletion strains, locus YKL160W, strain elf1, stronger effect = lower value 1.01 | S. cerevisiae deletion strains, locus YKL190W, strain CNB1, stronger effect = lower value 0.985 | S. cerevisiae deletion strains, locus YKR001C, strain vps1, stronger effect = lower value 0.986 | S. cerevisiae deletion strains, locus YKR026C, strain gcn3, stronger effect = lower value 1.01 | S. cerevisiae deletion strains, locus YKR091W, strain srl3, stronger effect = lower value 1 | S. cerevisiae deletion strains, locus YLL001W, strain dnm1, stronger effect = lower value 1.01 | S. cerevisiae deletion strains, locus YLL026W, stronger effect = lower value 1 | S. cerevisiae deletion strains, locus YLL041C, strain sdh2, stronger effect = lower value 1.01 | S. cerevisiae deletion strains, locus YLR027C, strain aat2, stronger effect = lower value 1.01 | S. cerevisiae deletion strains, locus YLR039C, strain RIC1, stronger effect = lower value 1.03 | S. cerevisiae deletion strains, locus YLR058C, strain SHM2, stronger effect = lower value 1.02 | S. cerevisiae deletion strains, locus YLR102C, strain apc9, stronger effect = lower value 1.01 | S. cerevisiae deletion strains, locus YLR113W, strain HOG1, stronger effect = lower value 0.995 | S. cerevisiae deletion strains, locus YLR221C, strain rsa3, stronger effect = lower value 1.01 | S. cerevisiae deletion strains, locus YLR258W, strain gsy2, stronger effect = lower value 1.01 | S. cerevisiae deletion strains, locus YLR262C, strain YPT6 (second series), stronger effect = lower value 1.01 | S. cerevisiae deletion strains, locus YLR262C, strain YPT6, stronger effect = lower value 1.11 | S. cerevisiae deletion strains, locus YLR268W, strain sec22, stronger effect = lower value 1.01 | S. cerevisiae deletion strains, locus YLR320W, strain mms22, stronger effect = lower value 1.04 | S. cerevisiae deletion strains, locus YLR330W, strain CHS5, stronger effect = lower value 1 | S. cerevisiae deletion strains, locus YLR342W, strain FKS1 (second series), stronger effect = lower value 1.04 | S. cerevisiae deletion strains, locus YLR342W, strain FKS1, stronger effect = lower value 1.01 | S. cerevisiae deletion strains, locus YLR357W, strain rsc2, stronger effect = lower value 1.03 | S. cerevisiae deletion strains, locus YLR370C, strain arc18, stronger effect = lower value 1.02 | S. cerevisiae deletion strains, locus YLR371W, strain rom2, stronger effect = lower value 1.01 | S. cerevisiae deletion strains, locus YLR384C, strain iki3, stronger effect = lower value 1.01 | S. cerevisiae deletion strains, locus YLR418C, strain cdc73, stronger effect = lower value 1.02 | S. cerevisiae deletion strains, locus YML016C, strain PPZ1, stronger effect = lower value 1.01 | S. cerevisiae deletion strains, locus YML032C, strain rad52, stronger effect = lower value 0.988 | S. cerevisiae deletion strains, locus YML120C, strain ndi1, stronger effect = lower value 1.01 | S. cerevisiae deletion strains, locus YML124C, strain tub3, stronger effect = lower value 1.01 | S. cerevisiae deletion strains, locus YMR058W, strain fet3, stronger effect = lower value 1.01 | S. cerevisiae deletion strains, locus YMR078C, strain ctf18, stronger effect = lower value 1.02 | S. cerevisiae deletion strains, locus YMR125W, strain sto1, stronger effect = lower value 1.01 | S. cerevisiae deletion strains, locus YMR129W, stronger effect = lower value 1.01 | S. cerevisiae deletion strains, locus YMR205C, strain PFK2, stronger effect = lower value 1.02 | S. cerevisiae deletion strains, locus YMR223W, strain ubp8, stronger effect = lower value 1.05 | S. cerevisiae deletion strains, locus YMR231W, strain pep5, stronger effect = lower value 1.01 | S. cerevisiae deletion strains, locus YMR307W, strain GAS1, stronger effect = lower value 1.02 | S. cerevisiae deletion strains, locus YNL067W, strain RPL9B, stronger effect = lower value 0.997 | S. cerevisiae deletion strains, locus YNL071W, strain lat1, stronger effect = lower value 1 | S. cerevisiae deletion strains, locus YNL128W, strain TEP1, stronger effect = lower value 1.02 | S. cerevisiae deletion strains, locus YNL153C, strain GIM3, stronger effect = lower value 0.989 and 1.02 | S. cerevisiae deletion strains, locus YNL175C, strain NOP13, stronger effect = lower value 1.02 | S. cerevisiae deletion strains, locus YNL183C, strain NPR1, stronger effect = lower value 0.886 | S. cerevisiae deletion strains, locus YNL197C, strain WHI3, stronger effect = lower value 0.992 | S. cerevisiae deletion strains, locus YNL209W, strain ssb2, stronger effect = lower value 1 | S. cerevisiae deletion strains, locus YNL224C, strain SQS1, stronger effect = lower value 1.01 | S. cerevisiae deletion strains, locus YNL233W, strain BNI4, stronger effect = lower value 0.986 | S. cerevisiae deletion strains, locus YNL248C, strain rpa49, stronger effect = lower value 1.02 | S. cerevisiae deletion strains, locus YNL250W, strain rad50, stronger effect = lower value 1.02 | S. cerevisiae deletion strains, locus YNL271C, strain bni1, stronger effect = lower value 1.01 | S. cerevisiae deletion strains, locus YNL298W, strain CLA4, stronger effect = lower value 1.01 | S. cerevisiae deletion strains, locus YNL307C, strain MCK1, stronger effect = lower value 1.02 | S. cerevisiae deletion strains, locus YNL322C, strain KRE1 (second series), stronger effect = lower value 1.01 | S. cerevisiae deletion strains, locus YNL322C, strain KRE1, stronger effect = lower value 0.991 | S. cerevisiae deletion strains, locus YNR049C, strain mso1, stronger effect = lower value 1.02 | S. cerevisiae deletion strains, locus YNR052C, strain pop2, stronger effect = lower value 1.01 | S. cerevisiae deletion strains, locus YOL006C, strain TOP1, stronger effect = lower value 0.902 | S. cerevisiae deletion strains, locus YOL012C, strain htz1 0.737 | S. cerevisiae deletion strains, locus YOL147C, strain pex11, stronger effect = lower value 1.02 | S. cerevisiae deletion strains, locus YOR001W, strain rrp6, stronger effect = lower value 1 | S. cerevisiae deletion strains, locus YOR061W, strain CKA2, stronger effect = lower value 1.01 | S. cerevisiae deletion strains, locus YOR069W, strain VPS5, stronger effect = lower value 1.01 | S. cerevisiae deletion strains, locus YOR070C, strain gyp1, stronger effect = lower value 1.01 | S. cerevisiae deletion strains, locus YOR080W, strain dia2, stronger effect = lower value 1 | S. cerevisiae deletion strains, locus YOR083W, strain WHI5 (second series), stronger effect = lower value 1.01 | S. cerevisiae deletion strains, locus YOR083W, strain WHI5, stronger effect = lower value 1.01 | S. cerevisiae deletion strains, locus YOR106W, strain vam3, stronger effect = lower value 0.998 | S. cerevisiae deletion strains, locus YOR136W, strain idh2, stronger effect = lower value 1.01 | S. cerevisiae deletion strains, locus YOR144C, strain elg1, stronger effect = lower value 1.01 | S. cerevisiae deletion strains, locus YOR184W, strain ser1, stronger effect = lower value 1.01 | S. cerevisiae deletion strains, locus YOR231W, strain MKK1, stronger effect = lower value 0.88 | S. cerevisiae deletion strains, locus YOR265W, strain rbl2, stronger effect = lower value 1.01 | S. cerevisiae deletion strains, locus YOR270C, strain vph1, stronger effect = lower value 1 | S. cerevisiae deletion strains, locus YOR290C, strain snf2, stronger effect = lower value 1.01 | S. cerevisiae deletion strains, locus YOR316C, strain cot1, stronger effect = lower value 1.01 | S. cerevisiae deletion strains, locus YPL051W, strain arl3, stronger effect = lower value 1.01 | S. cerevisiae deletion strains, locus YPL055C, strain LGE1, stronger effect = lower value 0.929 | S. cerevisiae deletion strains, locus YPL078C, strain atp4, stronger effect = lower value 1 | S. cerevisiae deletion strains, locus YPL106C, strain sse1, stronger effect = lower value 1 | S. cerevisiae deletion strains, locus YPL240C, strain hsp82, stronger effect = lower value 1.01 | S. cerevisiae deletion strains, locus YPL256C, strain CLN2, stronger effect = lower value 0.98 | S. cerevisiae deletion strains, locus YPR119W, strain clb2, stronger effect = lower value 1.01 | S. cerevisiae deletion strains, locus YPR141C, strain kar3, stronger effect = lower value 1 | S. cerevisiae deletion strains, locus YPR163C, strain tif3, stronger effect = lower value 1.01 | S. cerevisiae deletion strains, locus YPR167C, strain met16, stronger effect = lower value 1.01 | S. cerevisiae deletion strains, strain wtn01, stronger effect = lower value 1.01 | S. cerevisiae strains, strain wild type, stronger effect = lower value 1
active: S. cerevisiae deletion strains, locus YJR066W, strain TOR1, stronger effect = lower value 0.82
